This is a sample that favours compounds with a hit; in the whole collection about 18% have one here.
HepG2 tox-1: counter-screen for TGF-b inhibitors: cytotoxicity in HepG2 cells | HepG2 CAGA-GFP viability, ATP luminescence, 18 h | Potency, µM (doses to about 46.1 µM), without a hit: at the top dose activity change, negative = cytotoxicity, hits mostly cytotoxic | 410,000 compounds, 0.76% hits; note: potency is the fitted concentration of half-maximal effect
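CellTiter-Glo luminescence gave cytotoxicity after 18 hours at 37 degrees C. The cells were HepG2 CAGA-GFP in 1% FBS DMEM, stimulated with 500 pg/mL TGF-beta after compound addition. %Activity was normalised to no-cell wells (complete cell-killing) and DMSO (no toxicity), and curves were fitted and classified.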
TGFb inhibitor: inhibitors of TGF-b signaling | 410,000 compounds, 1.2% hits | HepG2 CAGA-GFP TGF-b/SMAD3 reporter, GFP fluorescence, 18 h; TGF-beta stimulated, 500 pg/mL final | AID 588855 | Potency, µM (doses to about 46.1 µM), inactives show at the highest dose activity, negative = inhibition, actives largely listed as inhibitors; note: potency is the fitted concentration of half-maximal effect; % is set by controls: 0 for no effect and ±100 for the full control effect; nearly all actives have a fitted effect of over 65% in size
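Cell-based qHTS in HEPG2 carrying a CAGA-GFP Smad reporter; compounds added before 500 pg/mL final TGF-beta, 18 h incubation at 37 degrees C, GFP fluorescence quantified per cell by imaging cytometry.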
IL-1B inflam inh: inflammasome signaling inhibition, IL-1 beta readout; THP-1 LPS/ATP IL-1B secretion, AlphaLISA, 16 h; hits give low values; activity change, % at 57.5 µM; 360,000 compounds, 4.7% hits; in the data active = activity change below about -50%; inconclusive = mostly about -30% to -49%; note: % is set by controls: 0 for no effect and ±100 for the full control effect
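Secreted IL-1B measured by AlphaLISA bead assay after 16 h compound exposure of THP-1 cells; compounds (final up to 57.5 uM) added 1 h before LPS (250 ng/mL) and ATP (1.25 mM) stimulation; lower signal means less secretion.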
TDP1 inh: blocks human tyrosyl-DNA phosphodiesterase 1; recombinant TDP1, AlphaScreen DNA substrate cleavage; Potency, µM (doses to about 130 µM), inactives show at the top dose activity change, negative = inhibition, usual class: inhibitors; 350,000 compounds, 0.28% hits; note: potency is the fitted concentration of half-maximal effect; % is set by controls: 0 for no effect and ±100 for the full control effect; nearly all actives have a fitted effect of over 40% in size
Target sequence (Q9NUW8 whole entry, looked up): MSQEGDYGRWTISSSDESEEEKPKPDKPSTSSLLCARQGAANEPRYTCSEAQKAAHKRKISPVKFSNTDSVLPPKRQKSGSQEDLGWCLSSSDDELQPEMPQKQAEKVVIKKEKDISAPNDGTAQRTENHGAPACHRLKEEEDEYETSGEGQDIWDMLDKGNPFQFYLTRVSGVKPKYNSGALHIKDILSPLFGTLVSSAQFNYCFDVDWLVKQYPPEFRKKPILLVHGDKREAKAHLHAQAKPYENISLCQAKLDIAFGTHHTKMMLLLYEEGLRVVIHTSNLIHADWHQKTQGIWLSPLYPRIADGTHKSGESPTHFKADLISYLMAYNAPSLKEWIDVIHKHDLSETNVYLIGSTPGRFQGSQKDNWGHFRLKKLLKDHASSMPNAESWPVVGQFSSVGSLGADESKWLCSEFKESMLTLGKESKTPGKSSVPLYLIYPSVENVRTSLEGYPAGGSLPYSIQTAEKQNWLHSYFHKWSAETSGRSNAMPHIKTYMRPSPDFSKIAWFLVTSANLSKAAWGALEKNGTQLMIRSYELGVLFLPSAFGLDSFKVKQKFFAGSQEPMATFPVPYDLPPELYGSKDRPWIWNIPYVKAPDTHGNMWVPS
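Here, a 5' biotin and 3' phosphotyrosine-FITC DNA oligonucleotide reports Tdp1 activity: intact substrate bridges AlphaScreen beads, while cleavage leaves a 3' phosphate and drops signal. All incubations at room temperature.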
DT40 TDP1 CPT: DT40-hTDP1 cell growth loss with CPT; 420,000 compounds, 12% hits; Potency, µM (highest dose often 46.2 µM), for the others: top-dose activity change, negative = growth inhibition, hits mostly inhibitors; chicken DT40 Tdp1-/-;hTDP1 cells + 20 nM CPT, ATP luminescence, 48 h; AID 686979; note: potency is the fitted concentration of half-maximal effect; % is set by controls: 0 for no effect and ±100 for the full control effect; nearly all actives have a fitted effect of over 55% in size
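Chicken DT40 Tdp1-/- cells stably complemented with human TDP1 were seeded at 400 cells/well in medium containing 20 nM camptothecin, exposed to pin-transferred compounds, and grown at 37 °C for at least 48 hr. Viability was read as ATP luminescence.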
TDP1 cell noCPT: qHTS for Inhibitors of human tyrosyl-DNA phosphodiesterase 1 (TDP1): qHTS in cells in absence of CPT; 420,000 compounds, 15% hits; DT40 Tdp1-/- hTDP1 cells, no CPT, ATP luminescence, 48 h; Potency, µM (series often up to 46.2 µM), for inactives: top-dose activity change, negative = growth inhibition, hits mostly inhibitors; AID 686978, 2013; note: potency is the fitted concentration of half-maximal effect; % is set by controls: 0 for no effect and ±100 for the full control effect; nearly all actives have a fitted effect of over 55% in size
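Readout: luminescence from CellTiter-Glo after 30 min in the dark at RT. Cells: DT40 Tdp1-/- with stable hTDP1, 400/well. Exposure: compounds alone, ≥48 hr, 37 °C.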
TGFb confirm: confirmation of TGF-b signaling inhibitors in HepG2 reporter cells. shares compounds with TGFb inhibitor. HepG2 CAGA-GFP TGF-b reporter, GFP fluorescence, 18 h; cells stimulated with TGF-beta, 500 pg/mL. Potency, µM (top dose mostly 46.1 µM), without a hit: at the top dose activity, negative = inhibition, actives largely listed as inhibitors. 1,600 compounds, 63% hits. AID 720534; note: potency is the fitted concentration of half-maximal effect; % is set by controls: 0 for no effect and ±100 for the full control effect; nearly all actives have a fitted effect of over 65% in size
HepG2 tox-2: toxic to HepG2 cells in TGF-b counterscreen | HepG2 CAGA-GFP viability, ATP luminescence, 18 h; cells stimulated with TGF-beta, 500 pg/mL | 1,600 compounds, 27% hits | Potency, µM (titrated, usually from 46.1 µM), without a hit: at the top dose activity, negative = cytotoxicity, most hits filed as inhibitors | shares compounds with TGFb inhibitor; note: potency is the fitted concentration of half-maximal effect; % is set by controls: 0 for no effect and ±100 for the full control effect; nearly all actives have a fitted effect of over 70% in size
TGFb CCL64 inh: orthogonal confirmation of TGF-b inhibitors in CCL64 cells; shares compounds with TGFb inhibitor; CCL64 CAGA-GFP reporter, TGF-b stimulated, GFP fluorescence, 18 h; Potency, µM (highest dose often 46.1 µM), for the others: at the highest dose activity, negative = inhibition, actives largely listed as inhibitors; 1,600 compounds, 41% hits; AID 720536; note: potency is the fitted concentration of half-maximal effect; nearly all actives have a fitted effect of over 65% in size
TGFb COP inh: TGF-b inhibition validated with COP promoter | Potency, µM (top dose mostly 46.1 µM), for the others: at the top dose activity, negative = inhibition, actives largely listed as inhibitors | 1,600 compounds, 3% hits | shares compounds with TGFb inhibitor | HepG2 COP-GFP TGF-b reporter, GFP fluorescence, 18 h; cells stimulated by added recombinant TGF-beta; note: potency is the fitted concentration of half-maximal effect; nearly all actives have a fitted effect of over 70% in size
* hit, by the source's call; ? = inconclusive; nt = no result given. Unless noted, calls come from the whole dose curve; as a rule, active = well fitted curve in the direction sought with a large enough effect; inconclusive = small, poorly fitted or top-dose-only effect, or another doubt; inactive = no such curve, though single readings can be large; an effect the other way counts as inactive or inconclusive.

SMILES	HepG2 tox-1	TGFb inhibitor	IL-1B inflam inh	TDP1 inh	DT40 TDP1 CPT	TDP1 cell noCPT	TGFb confirm	HepG2 tox-2	TGFb CCL64 inh	TGFb COP inh
CC1(C(=O)Nc2ccc3c(c2)OCCO3)CCC(=O)N1C1CCN(Cc2ccccc2)CC1 (centres undefined)	1%	-3%	-15	nt	7%	2%	nt	nt	nt	nt
COc1ccc(C(=O)/C=C/C(=O)N(Cc2ccc(F)cc2)C(C(=O)NC2CCCCC2)c2ccncc2)c(O)c1 (centres undefined)	2%	10µM*	-64*	3%	?	?	?	-18%	13µM*	35%
CC(Sc1nnc(-c2ccccc2)n1C)C(=O)NCc1ccco1 (centres undefined)	-12%	-20%	nt	nt	-26%	-16%	nt	nt	nt	nt
O=C(Nc1cccc([N+](=O)[O-])c1)c1cc2ccccc2cc1O	-39%	4µM*	?	3%	4.1µM*	2.6µM*	6.5µM*	4.1µM*	4.6µM*	61%
O=C(CCSCc1ccccc1F)NCc1ccc(F)cc1	-5%	6%	18	nt	7%	16%	nt	nt	nt	nt
CC(C)C[C@H]1CNC(=S)N1C[C@H]1CCCN1C[C@H](CC(C)C)N1C[C@H](Cc2ccc(O)cc2)N(CCc2ccccc2)C1=S	-97%	7.1µM*	-6	nt	?	18µM*	?	21µM*	23µM*	24%
Cc1cc(C)c(OCC(=O)Nc2nc(-c3ccccn3)cs2)c(C)c1	-35%	10µM*	31	5%	3.7µM*	4.1µM*	?	-29%	?	31%
Cc1cc(C)nc(/N=C(\N)Nc2ccc(CC(=O)OC(C)C)cc2)n1	-25%	10µM*	-99*	nt	?	3.3µM*	?	-29%	?	14%
C=CCNc1ncnc2c1ncn2C1OC(CO)C(O)C1O (centres undefined)	7.9µM*	10µM*	66	5%	18µM*	21µM*	10µM*	?	-18%	28%
O=C(COC(=O)C1CCC1)Nc1ncc(Cl)cc1Cl	-13%	-11%	-8	nt	-29%	-10%	nt	nt	nt	nt
CCn1c2ccccc2c2cc(NC(=O)c3cc(OC)c(OC)c(OC)c3)ccc21	11%	0.79µM*	14	2%	1.3µM*	1.3µM*	0.37µM*	-29%	1.3µM*	16%
COc1ccc2c(c1)OC[C@H]1[C@H]2N2C(=O)CN(Cc3ccc(Cl)cc3)C(=O)[C@@]2(C)[C@H]1c1ccccc1	-25%	5µM*	?	1%	8.2µM*	?	?	-4%	-1%	0%
COc1ccccc1-c1cnc(C(O)c2ccccc2)[nH]1 (centres undefined)	-22%	0%	-4	nt	-26%	?	nt	nt	nt	nt
CC(C)(C)C(=O)/C(=C/c1ccc(Cl)cc1)n1cncn1	-115%	10µM*	-97*	nt	5.8µM*	5.2µM*	21µM*	?	?	65%
CN(CCCC1CCCC1)C(=O)c1cc(COc2ccc(F)cc2F)on1	3%	10µM*	-51*	nt	?	?	21µM*	?	26µM*	25%
O=C(NC1=C(Nc2ccc(Cl)cc2)C(=O)c2ccccc2C1=O)c1ccccc1	28µM*	8.9µM*	?	7%	23µM*	16µM*	15µM*	21µM*	?	-28%

Screening data from PubChem BioAssay.
